We go through ten compounds from PubChem BioAssay (Tox21).

Results filed as inconclusive are left out. The source made the active and inactive calls. Unless noted, the call rests on the fitted dose curve; in most records, active means well fitted curve in the direction sought with a large enough effect in the repeat runs; inconclusive means weak or mixed curves; inactive means no such curve, though single readings can be large; an effect the other way counts as inactive or inconclusive.

Assay [1] is described as follows: qHTS assay to identify small molecule antagonists of the estrogen receptor alpha (ER-alpha) signaling pathway using the BG1 cell line in the presence of 0.1 nM 17-beta-estradiol - cell viability counter screen (AID 1259241). Further: nearly all actives have a fitted effect of over 40% in size. The gist of the method:
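Viability in VM7Luc4E2 cells after 22 hr compound exposure under 0.1 nM 17beta-estradiol stimulation, by CellTiter-Fluor.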
(Quantitative high-throughput screening tests each substance at several concentrations.)

Assay [2] is described as follows: qHTS assay to identify small molecule antagonists of the androgen receptor (AR) signaling pathway using the MDA cell line in the presence of 0.5 nM R1881 - cell viability counter screen (AID 1259242). Further: nearly all actives have a fitted effect of over 45% in size. The method, boiled down: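 qHTS format. MDA-kb2 (MMTV-luc, AR/GR responsive) + cpd + 0.5 nM R1881 final, 16 hr 37C/0% CO2 → CellTiter-Fluor 30 min → fluorescence intensity.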

The target of assay [3] is Estrogen receptor (Homo sapiens) (UniProt P03372). Description: qHTS assay to identify small molecule antagonists of the estrogen receptor alpha (ER-alpha) signaling pathway using the BG1 cell line in the presence of 0.1 nM 17-beta-estradiol (AID 1259244). Further: nearly all actives have a fitted effect of over 50% in size. The method, boiled down: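 Reporter is a stably transfected luciferase under four estrogen responsive elements in VM7Luc4E2 cells expressing native full-length ER-alpha; inhibition of 0.1 nM (final) 17beta-estradiol-driven signal over 22 h is read by luminescence.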

Assay [4] is described as follows: qHTS assay to identify small molecule HDAC inhibitors (AID 1259364).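 Further: wild-type HCT-116 cells with endogenous class I/II HDAC activity; top concentration of the series differs between compounds; nearly all actives have a fitted effect of over 45% in size.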 The gist of the method:
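Quantitative high-throughput format: overnight-seeded HCT-116 cells got compounds for 2 hr at 37C; HDAC-Glo I/II reagent added, 30 min RT, luminescence measured.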

Assay [5] can be described thus: qHTS assay to identify small molecule HDAC inhibitors - cell viability counter screen (AID 1259365). Further: series mostly up to about 92 µM; nearly all actives have a fitted effect of over 50% in size. The method, boiled down: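 Cytotoxicity was gauged in wild-type HCT-116 cells after a brief 2hr treatment with DMSO-dissolved compounds at 37C and 5% CO2, using CellTiter-Glo luminescence developed for 30min at room temperature.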
The nature of assay [6]: qHTS assay to identify small molecule agonists of the sonic hedgehog signaling (Shh) pathway - cell viability counter screen (AID 1259366). Further: nearly all actives have a fitted effect of over 50% in size. The method, boiled down: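 Stable Gli1-Luc NIH/3T3 clone, 2,000 cells/well. Compound exposure 24hr at 37C. Read-out: CellTiter-Fluor fluorescence.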
Assay [7] in a line: qHTS assay to identify small molecule antagonists of the sonic hedgehog signaling (Shh) pathway - cell viability counter screen (AID 1259367). Further: nearly all actives have a fitted effect of over 55% in size. The gist of the method:
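Cytotoxicity was assessed in parallel with Shh reporter activity by measuring live-cell protease fluorescence (CellTiter-Fluor) in NIH/3T3 cells stably carrying Gli1-Luc, treated with compound under conditioned medium stimulation for 23 hr plus 1 hr reagent incubation.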

A short description of assay [8]: qHTS assay to identify small molecule agonists of the sonic hedgehog signaling (Shh) pathway (AID 1259368; calls by dose curve;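 further: NIH/3T3-derived 3T3Gli1-Luc cells carrying a stable Gli1-driven firefly luciferase reporter; series mostly up to about 92 µM; nearly all actives have a fitted effect of over 15% in size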). The gist of the method: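 Quantitative high-throughput format using a Gli1-driven firefly luciferase reporter line derived from NIH/3T3 cells. After a 24 hr compound treatment at 37 C and 5% CO2, luminescence reported Gli1 response element activity.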
Assay [9] in a line: qHTS assay to identify small molecule antagonists of the sonic hedgehog signaling (Shh) pathway (AID 1259369; calls by dose curve; further: nearly all actives have a fitted effect of over 45% in size; further: potency means the concentration at half of the fitted maximal effect). The gist of the method:
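Stable Gli1-Luc reporter NIH/3T3 clone; quantitative HTS in stimulated mode with conditioned medium. Luminescence measured after 24hr compound treatment at 37 C.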

The target of assay [10] is Estrogen receptor beta (Homo sapiens) (UniProt Q92731). In words: qHTS assay to identify small molecule agonists of the estrogen receptor beta (ER-beta) signaling pathway (AID 1259377; active means well fitted activation curve with a large enough effect in the signal ratio in the repeat runs, not every such curve was filed as active; the % refers to the signal ratio). The method, boiled down:
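Measured by fluorescence intensity from a B/G FRET beta-lactamase substrate (2 h, room temperature) in ER-beta-UAS-bla HEK293T cells treated with DMSO-dissolved compounds for 16 hr at 37C and 5% CO2.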

Assay [11] shares this target. Description: qHTS assay to identify small molecule antagonists of the estrogen receptor beta (ER-beta) signaling pathway (AID 1259378; active means well fitted inhibition curve with a large enough effect in the signal ratio in the repeat runs, not every such curve was filed as active; the % refers to the signal ratio). The gist of the method:
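ER-beta-UAS-bla HEK293T (GripTite) cells in 2% charcoal-stripped FBS medium were preincubated 6 hr at 37C, dosed with compound, then stimulated with 1 nM E2 (final) for 16 hr; beta-lactamase reporter read by B/G FRET fluorescence after 2 hr substrate loading.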

Assay [12] is described as follows: qHTS assay to identify small molecule agonists of the androgen receptor (AR) signaling pathway in the presence of an antagonist - cell viability counter screen (AID 1259379).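 Further: MDA-kb2 human breast cancer cells carrying an MMTV luciferase reporter; series mostly up to about 92 µM; nearly all actives have a fitted effect of over 25% in size.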 The method, boiled down: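 Nilutamide-containing (3.0uM final) MDA-kb2 cultures, 3,000 cells/well, were treated with compounds across 15 concentrations. After 16 hr at 37C with no CO2, cell viability was determined by CellTiter-Fluor fluorescence in the luciferase assay wells.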

Assay [13] is described as follows: qHTS assay to identify small molecule agonists of the estrogen receptor beta (ER-beta) signaling pathway - cell viability counter screen (AID 1259380). Further: nearly all actives have a fitted effect of over 30% in size. The method, boiled down:
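Steps: plate ER-beta-UAS-bla HEK293T cells, rest 6 hr; add compounds in DMSO; incubate 16 hr at 37C, 5% CO2; add FRET substrate 2 hr; add CellTiter-Glo, wait 30 min at room temperature; read luminescence.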

Assay [14] is described as follows: qHTS assay to identify small molecule antagonists of the estrogen receptor beta (ER-beta) signaling pathway - cell viability counter screen (AID 1259382). Further: series mostly up to about 92 µM; nearly all actives have a fitted effect of over 55% in size. The gist of the method:
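Viability is scored by CellTiter-Glo luminescence (30 min, room temperature) in ER-beta-UAS-bla HEK293T wells already read for reporter fluorescence. Compound exposure lasts 16 hr at 37C alongside 1nM 17-beta-estradiol in charcoal-stripped serum medium.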

The target in assay [15] is Estrogen receptor (Homo sapiens) (UniProt P03372). In words: qHTS assay to identify small molecule agonists of the estrogen receptor alpha (ER-alpha) signaling pathway in the presence of an antagonist (AID 1259383; calls by dose curve; further: top concentration of the series differs between compounds; nearly all actives have a fitted effect of over 15% in size). The method, boiled down: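 Readout was ERE-driven luciferase luminescence in VM7Luc4E2 cells, which express full-length ER-alpha endogenously. Compounds were tested at 15 concentrations for 22hr alongside 10.0nM ICI-182,780 (final concentration).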

Assay [16] can be described thus: qHTS assay to identify small molecule agonists or antagonists of the thyroid stimulating hormone receptor (TSHR) signaling pathway - wild type cell line counter screen (AID 1259384; calls by dose curve). The gist of the method: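 Wild-type HEK293 cells were plated 18 h at 37 C/5% CO2, pin-dosed with compound plus Ro20-1724 medium, held 30 min at room temperature, then given cAMP-d2 and anti-cAMP-cryptate; fluorescence was read after 1 h. Fifteen concentrations, triplicate.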

Assay [17] concerns the target Thyrotropin receptor (Homo sapiens) (UniProt P16473). In words: qHTS assay to identify small molecule antagonists of the thyroid stimulating hormone receptor (TSHR) signaling pathway (AID 1259385; calls by dose curve; further: nearly all actives have a fitted effect of over 20% in size). The gist of the method:
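TSHR-HEK293 cells were plated and held 18 h at 37C/5% CO2, then given compound plus Ro20-1724 and stimulated with TSH at 1.5 ng/mL final. After 30 min at room temperature, cAMP was detected with cAMP-d2/anti-cAMP-cryptate (1 h) by fluorescence.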

Assay [18] in a line: qHTS assay to identify small molecule phospholipidosis (PLD) inducers (AID 1259344; active means well fitted curve in the direction sought with a large enough effect; an effect the other way counts as inactive or inconclusive). The method, boiled down:
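Cells (HepG2, 900 per well) attach for 4 h, receive LipidTOX Red and compound together, incubate 24 h at 37 C, are fixed 30 min with paraformaldehyde/Hoechst, then imaged at one site per well.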

Chain of Estrogen receptor beta (Homo sapiens) (Q92731 whole entry, looked up): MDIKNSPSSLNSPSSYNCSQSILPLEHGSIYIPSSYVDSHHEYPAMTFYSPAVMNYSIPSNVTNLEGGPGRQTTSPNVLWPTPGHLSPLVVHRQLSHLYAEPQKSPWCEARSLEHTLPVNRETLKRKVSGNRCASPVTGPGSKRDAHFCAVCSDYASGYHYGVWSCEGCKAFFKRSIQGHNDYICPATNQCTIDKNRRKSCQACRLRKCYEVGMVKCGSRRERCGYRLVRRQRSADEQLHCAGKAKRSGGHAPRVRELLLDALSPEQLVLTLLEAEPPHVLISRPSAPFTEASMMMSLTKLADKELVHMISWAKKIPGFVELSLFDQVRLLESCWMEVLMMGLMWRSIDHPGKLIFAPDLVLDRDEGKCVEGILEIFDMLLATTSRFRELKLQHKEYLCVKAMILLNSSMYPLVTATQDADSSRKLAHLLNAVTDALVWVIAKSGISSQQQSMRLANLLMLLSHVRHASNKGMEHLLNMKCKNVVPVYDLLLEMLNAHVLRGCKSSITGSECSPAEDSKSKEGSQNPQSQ
Chain of Thyrotropin receptor (Homo sapiens) (P16473 whole entry, looked up): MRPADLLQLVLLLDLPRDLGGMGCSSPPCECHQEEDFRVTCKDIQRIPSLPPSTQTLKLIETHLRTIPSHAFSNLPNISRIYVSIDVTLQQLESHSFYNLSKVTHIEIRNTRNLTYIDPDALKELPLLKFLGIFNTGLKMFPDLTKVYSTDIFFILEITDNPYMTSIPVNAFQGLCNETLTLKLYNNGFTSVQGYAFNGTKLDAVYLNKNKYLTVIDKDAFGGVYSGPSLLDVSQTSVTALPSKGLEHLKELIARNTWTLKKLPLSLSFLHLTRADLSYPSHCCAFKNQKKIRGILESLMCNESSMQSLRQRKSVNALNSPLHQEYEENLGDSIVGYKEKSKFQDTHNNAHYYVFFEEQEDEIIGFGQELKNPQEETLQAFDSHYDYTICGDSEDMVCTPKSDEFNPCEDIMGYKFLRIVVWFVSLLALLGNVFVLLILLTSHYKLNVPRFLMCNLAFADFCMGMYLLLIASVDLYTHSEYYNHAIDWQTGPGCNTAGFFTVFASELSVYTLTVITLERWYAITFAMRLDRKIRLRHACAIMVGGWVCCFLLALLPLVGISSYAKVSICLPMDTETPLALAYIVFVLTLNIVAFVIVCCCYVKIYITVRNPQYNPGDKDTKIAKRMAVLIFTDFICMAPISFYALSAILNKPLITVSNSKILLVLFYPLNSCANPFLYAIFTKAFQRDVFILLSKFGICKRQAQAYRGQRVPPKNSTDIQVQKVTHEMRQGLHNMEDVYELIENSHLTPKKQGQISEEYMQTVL
Chain of Estrogen receptor (Homo sapiens) (P03372 whole entry, looked up): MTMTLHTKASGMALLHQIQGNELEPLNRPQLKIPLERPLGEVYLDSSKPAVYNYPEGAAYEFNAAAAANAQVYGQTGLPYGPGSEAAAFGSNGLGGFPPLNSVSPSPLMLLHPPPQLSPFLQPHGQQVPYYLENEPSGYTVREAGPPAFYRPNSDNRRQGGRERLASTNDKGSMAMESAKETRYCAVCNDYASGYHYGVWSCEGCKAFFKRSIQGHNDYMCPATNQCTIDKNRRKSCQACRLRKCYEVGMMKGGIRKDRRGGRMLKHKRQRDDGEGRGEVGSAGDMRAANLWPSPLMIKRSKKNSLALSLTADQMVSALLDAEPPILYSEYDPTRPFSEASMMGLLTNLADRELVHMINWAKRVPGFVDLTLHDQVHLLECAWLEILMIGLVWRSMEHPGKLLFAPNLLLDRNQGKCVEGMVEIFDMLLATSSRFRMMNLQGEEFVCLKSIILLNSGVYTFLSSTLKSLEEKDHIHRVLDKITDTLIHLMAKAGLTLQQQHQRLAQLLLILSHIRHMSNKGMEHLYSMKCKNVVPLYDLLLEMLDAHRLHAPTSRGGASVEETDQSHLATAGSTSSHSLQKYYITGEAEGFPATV

As to `O=C([O-])c1ccccn1.O=C([O-])c1ccccn1.O=C([O-])c1ccccn1.[Cr+3]`, the Potency result in [1], in [2], in assay [3], in assay [4], in [5] and in assay [6] was “inactive” each time. In addition, the Potency result in assay [7], in assay [8], in assay [9], in [10], in assay [11] and in [12] was “inactive” throughout. Also, the Potency result in assay [13], in assay [14] and in [15] was “inactive” throughout.

On to `CCNC(=O)NC(=O)/C(C#N)=N/OC`, for which the Potency entry in assay [1], in assay [2], in assay [3], in assay [5], in [6] and in [8] was “inactive” each time. For the same compound, the Potency entry in assay [9], in [12], in assay [13], in assay [14], in [15] and in [17] was “inactive” each time. Further, the outcome in assay [16] was inactive.

In the case of `CCCCC(CC)CO[N+](=O)[O-]` (stereo not drawn), the Potency result in assay [1], in assay [2], in [3], in [4], in assay [5] and in assay [6] was “inactive” in each case. Moreover, the Potency entry in assay [7], in assay [8], in assay [9], in assay [10], in assay [11] and in assay [12] was “inactive” each time. The Potency entry in [13], in assay [14], in assay [15] and in assay [17] was “inactive” each time. For the same compound, the outcome in assay [16] was inactive.

Turning to `OCCSSCCO`, the Potency entry in assay [1], in assay [2], in [3], in assay [4], in assay [5] and in assay [6] was “inactive” in each case. Further, the Potency entry in assay [8], in assay [9], in [13], in assay [14] and in assay [15] was “inactive” each time.

For `CC(Oc1cc(Cl)c(Cl)cc1Cl)C(=O)O` (stereo not drawn), the Potency result in assay [1], in assay [2], in assay [3], in [4], in assay [5] and in [6] was “inactive” each time. For the same compound, the Potency result in assay [7], in [8], in assay [9], in assay [10], in [15] and in [17] was “inactive” each time. Besides, the compound was called inactive in [16].

Take `NCCc1cc(O)c(O)cc1O`: the Potency entry in [1], in [2], in [3], in assay [5], in assay [8] and in [9] was “inactive” in each case. In addition, the Potency result in assay [12], in assay [13], in [14] and in assay [15] was “inactive” in each case. Also, the call in assay [18] and in [16] was inactive.

As for `CCCSP(=S)(OCC)Oc1ccc(SC)cc1` (stereo not drawn), the Potency result in assay [1], in assay [2], in [3], in assay [4], in assay [5] and in assay [6] was “inactive” in each case. In addition, the Potency result in [7], in [8], in assay [10], in assay [11], in assay [13] and in [14] was “inactive” throughout. The Potency entry in assay [15] and in [17] was “inactive” each time. Besides, the Potency in [9] is 61.1 µM (active). Further, in [16], the result was inactive.

For `NC(=O)CF`, the Potency entry in assay [1], in [2], in [3], in assay [4], in assay [5] and in assay [6] was “inactive” each time. The Potency entry in assay [7], in assay [8], in [9], in assay [12], in [13] and in assay [14] was “inactive” each time. Also, the Potency entry in assay [15] and in assay [17] was “inactive” in each case. The call in assay [16] was inactive.

Take `CCOP(=S)(OCC)Oc1ccc(S(C)=O)cc1` (stereo not drawn): the Potency entry in [1], in assay [2], in [3], in assay [5], in [6] and in assay [7] was “inactive” each time. Also, the Potency entry in [8], in [9], in assay [10], in assay [11], in [12] and in [13] was “inactive” in each case. The Potency entry in [14], in assay [15] and in assay [17] was “inactive” throughout. Further, the compound was classed as inactive in [16].

Regarding `CCOc1cccc(C2(N3CCN(c4ccccc4)CC3)CCC(C)CC2)c1` (stereo not drawn), the Potency entry in assay [1], in [2], in [3], in [4], in assay [5] and in assay [6] was “inactive” throughout. The Potency result in assay [7], in [8], in assay [9], in assay [12], in assay [13] and in assay [14] was “inactive” throughout. In addition, the Potency entry in [15] and in [17] was “inactive” throughout. Further, the result in [16] was inactive.
